High-throughput results as filed in PubChem BioAssay.
Compounds with a hit are over-represented: about 3.9% of the library has one in this group of screens.
3CLpro inhibitor – SARS-CoV 3CLpro protease inhibition. P0C6X7. recombinant SARS-CoV 3CLpro, quenched FRET peptide cleavage. hit rate 0.14% among 290,000. inhibition, % at 6 µM; in the data active = inhibition above about 12%
BoNT F protease – blocks Botulinum neurotoxin F light chain protease; Multiplex microsphere protease cleavage assay, flow cytometry; hit rate 0.22% among 360,000; inhibition, % at 10 µM; in the data active = inhibition above about 35%, passing the limit was not always enough; inconclusive = no clear call, values can overlap the other calls; note: plate controls were buffer without enzyme for full effect and enzyme alone for no effect
Bead autofluor – flagged as autofluorescent in microsphere protease counterscreen. compound autofluorescence counterscreen, microsphere flow cytometry; active compounds read high. fluorescence intensity (no concentration beside the values). hit rate 3.1% among 360,000; in the data active = fluorescence intensity above about 16000; inconclusive = no clear call, values can overlap the other calls
Anthrax LF inh2 – anthrax lethal factor protease inhibition | multiplex microsphere protease cleavage assay, LF | inhibition, % at 10 µM | hit rate 0.12% among 360,000 | AID 588501; note: plate controls were buffer without enzyme for full effect and enzyme alone for no effect
VHR inh abs – blocks human VHR1 dual specificity phosphatase | P51452 | recombinant VHR phosphatase, pNPP absorbance | inhibition, % at 13.3 µM | hit rate 0.52% among 290,000 | AID 1654; in the data active = inhibition above about 50%
BoNT A protease – blocks Botulinum neurotoxin A light chain protease | multiplex microsphere protease substrate cleavage, flow cytometry | inhibition, % at 10 µM | hit rate 0.17% among 360,000 | AID 588499; note: plate controls were buffer without enzyme for full effect and enzyme alone for no effect
* hit, by the source's call. Cut-off read from the data, not from the text of the source, unless noted: active = inhibition above about 30%; inconclusive = no clear call, values can overlap the other calls; inactive = below that.

Screening O=C(CNS(=O)(=O)c1ccccc1F)NNC(=O)c1ccc(Br)cc1 returned BoNT F protease 2, Bead autofluor 4914, Anthrax LF inh2 0 and BoNT A protease 5.
`COCC(C)NCc1ccc(C)cc1C` (stereo not drawn) gave 3CLpro inhibitor -2, BoNT F protease 0, Bead autofluor 18417*, Anthrax LF inh2 0, VHR inh abs 3 and BoNT A protease 4.
O=C(O)Cn1cc(/C=C2\C(=O)NC(=O)N(c3ccc(Cl)cc3)C2=O)c2ccccc21 was read as 3CLpro inhibitor 4, BoNT F protease 20, Bead autofluor 3526, Anthrax LF inh2 -20, VHR inh abs 7 and BoNT A protease 2.
Cn1c(=O)cc(SCC(=O)NCCCN2CCN(c3ccc(F)cc3)CC2)c2ccccc21 was read as 3CLpro inhibitor -6, BoNT F protease 7, Bead autofluor 9230, Anthrax LF inh2 2, VHR inh abs 1 and BoNT A protease 0.
COc1cc(CN2CCNC(=O)C2CC(=O)N2CCCN(C(C)=O)CC2)cc(OC)c1 (stereo not drawn) was read as 3CLpro inhibitor -2, BoNT F protease 3, Bead autofluor 5398, Anthrax LF inh2 4, VHR inh abs 10 and BoNT A protease 4.
For O=S(=O)(c1ccc(N2CCN(S(=O)(=O)c3ccccc3)CC2)nc1)N1CCCC1 the results were 3CLpro inhibitor 1, BoNT F protease 5, Bead autofluor 3419, Anthrax LF inh2 0, VHR inh abs 26 and BoNT A protease 0.
Screening CCCCOCCCNC(=O)C[C@@H]1C[C@@]2(C(=O)OC)CCCCC=C2N(Cc2ccccc2)C1=O returned BoNT F protease -7, Bead autofluor 6920, Anthrax LF inh2 -2 and BoNT A protease -1.
Screening COc1ccc(Oc2ccc3c(C(F)(F)F)cc(C(F)(F)F)nc3n2)cc1 returned 3CLpro inhibitor -2, BoNT F protease -2, Bead autofluor 22263*, Anthrax LF inh2 0, VHR inh abs 36 and BoNT A protease inconclusive.
For O=C(CCN1C(=O)/C(=C/c2cccc(Br)c2)SC1=S)NNC(=O)c1cccnc1 the results were 3CLpro inhibitor 0, BoNT F protease -4, Bead autofluor 16764*, Anthrax LF inh2 -3, VHR inh abs 1 and BoNT A protease -1.
Screening CCOC(=O)C(C)Sc1ncc(OC)c(Sc2ccc(Cl)cc2)n1 (stereo not drawn) returned 3CLpro inhibitor 7, BoNT F protease -10, Bead autofluor 24632*, Anthrax LF inh2 -2, VHR inh abs 19 and BoNT A protease -6.
Screening O=C(CSc1nc2ccccc2c(=O)n1CCC(=O)N1CCCCC1)NCc1ccccc1 returned 3CLpro inhibitor -2, BoNT F protease -1, Bead autofluor 23326*, Anthrax LF inh2 -2, VHR inh abs 9 and BoNT A protease inconclusive.
`Cc1cccc(-n2c(SCC(=O)N3CCCC3)nc3n[nH]c(C)c3c2=N)c1` gave 3CLpro inhibitor -2, BoNT F protease -4, Bead autofluor 22446*, Anthrax LF inh2 0, VHR inh abs -3 and BoNT A protease inconclusive.
CCOC(=O)N1CCC(NC(=O)CCc2c(C)nc3c(c(C)nn3-c3ccccc3)c2C)CC1 was read as BoNT F protease -6, Bead autofluor 4198, Anthrax LF inh2 -14 and BoNT A protease -2.
Screening CCn1cc(Cl)c(C(=O)Nc2c(C)nn(Cc3c(F)c(F)c(F)c(F)c3F)c2C)n1 returned 3CLpro inhibitor -4, BoNT F protease 10, Bead autofluor 4843, Anthrax LF inh2 4, VHR inh abs 33 and BoNT A protease 3.
Screening COc1ccc2cc(C(=O)N/N=C/c3sc4ccccc4c3O)ccc2c1 returned 3CLpro inhibitor 1, BoNT F protease -10, Bead autofluor 2973, Anthrax LF inh2 9, VHR inh abs -8 and BoNT A protease 34*.
For O=C(NC1CCCCC1)c1cccc2c1C(=O)c1ccc(N3CCCC3)cc1S2(=O)=O the results were BoNT F protease 5, Bead autofluor 4029, Anthrax LF inh2 -2 and BoNT A protease 2.
COC(=O)c1sc2ncccc2c1OCc1c(Cl)cccc1Cl was read as 3CLpro inhibitor 6, BoNT F protease 1, Bead autofluor 19174*, Anthrax LF inh2 2, VHR inh abs 14 and BoNT A protease 2.
For CCOc1ccccc1C(=O)N(Cc1ccco1)C1CCS(=O)(=O)C1 (stereo not drawn) the results were 3CLpro inhibitor 4, BoNT F protease 25, Bead autofluor 3990, Anthrax LF inh2 5, VHR inh abs -1 and BoNT A protease 0.
`Cc1c(Br)c([N+](=O)[O-])nn1C(C)C(=O)NCc1ccco1` (stereo not drawn) gave 3CLpro inhibitor -1, BoNT F protease -14, Bead autofluor 2516, Anthrax LF inh2 -4, VHR inh abs 9 and BoNT A protease 0.
`Oc1ccc(Oc2ccc3c(C(F)(F)F)cc(C(F)(F)F)nc3n2)cc1` gave 3CLpro inhibitor 7, BoNT F protease -24, Bead autofluor 4103, Anthrax LF inh2 -8, VHR inh abs 31 and BoNT A protease -3.
Screening O=C(Nc1ccccc1-c1ccccc1)C1CCCN(c2ncccn2)C1 (stereo not drawn) returned 3CLpro inhibitor 4, BoNT F protease -2, Bead autofluor 16368*, Anthrax LF inh2 -2, VHR inh abs 11 and BoNT A protease 0.
Screening CCc1ccc(-c2cc(C(=O)O)c3ccccc3n2)s1 returned 3CLpro inhibitor 1, BoNT F protease -4, Bead autofluor 3662, Anthrax LF inh2 -11, VHR inh abs -20 and BoNT A protease 2.
O=C(CCC1COc2ccccc2O1)Nc1cccnc1 (stereo not drawn) was read as 3CLpro inhibitor -1, BoNT F protease 0, Bead autofluor 23308*, Anthrax LF inh2 -3, VHR inh abs 5 and BoNT A protease -2.
Cc1cc(C(=O)N2CCN(c3ncccn3)CC2)sc1-c1ccccc1 was read as 3CLpro inhibitor -5, BoNT F protease -4, Bead autofluor 24354*, Anthrax LF inh2 -2 and BoNT A protease inconclusive.
Screening c1ccc(-c2cn3c(n2)SCC3)cc1 returned 3CLpro inhibitor -1 and VHR inh abs -5.
`COc1ccc(CCNC(=O)CSc2nc3ccccc3o2)cc1OC` gave 3CLpro inhibitor -2, BoNT F protease -6, Bead autofluor 23875*, Anthrax LF inh2 -1, VHR inh abs 8 and BoNT A protease -3.
O=C(Nc1ccccc1)NC1CCCc2ccccc21 (stereo not drawn) was read as 3CLpro inhibitor -1, BoNT F protease 1, Bead autofluor 2281, Anthrax LF inh2 0, VHR inh abs 21 and BoNT A protease 1.
For CC(C)(C)c1ccc(-c2csc(NNC3=NCCCCC3)n2)cc1 the results were 3CLpro inhibitor -3, BoNT F protease -9, Bead autofluor 20221*, Anthrax LF inh2 -2, VHR inh abs 55* and BoNT A protease inconclusive.
CC(OC(=O)CC1CCCC1)C(=O)Nc1ccc(S(N)(=O)=O)cc1 (stereo not drawn) was read as BoNT F protease 13, Bead autofluor 5071, Anthrax LF inh2 -2 and BoNT A protease 3.
